Compound activity: PubChem BioAssay, NMMLSC
Most compounds without a hit are left out; they make up all but 1.1% or so of the library.
LAP4-GFP MLPCN: alters LAP4-GFP fluorescence in TOR pathway yeast screen | AID 2023 | hit rate 0.34% among 320,000 | S. cerevisiae LAP4-GFP multiplex, flow cytometry GFP, 3 h; median GFP as percent of DMSO wells | GFP response vs DMSO, % at 10 µM;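 active = GFP response vs DMSO above a set limit, about the screen mean plus 3 SD, cut at about 150% in these data; inconclusive = under 70 cell events counted for the yeast strain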
MEP2-GFP yeast: yeast TOR pathway MEP2-GFP modulation. hit rate 0.51% among 330,000. S. cerevisiae MEP2-GFP strain, flow cytometry GFP, 3 h; 100% = DMSO control level. AID 2016. GFP response vs DMSO, % at 10 µM;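 active = GFP response versus DMSO above a set limit, roughly screen mean plus 3 SD, cut at about 180% in these data; inconclusive = fewer than 70 cells counted for a yeast strain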;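 note: median GFP fluorescence of the barcode-gated MEP2-GFP cells per well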
VLA-4 inh: inhibition in a human VLA-4 binding assay; inhibition, % (about 7 µM as worked out from the volumes in the protocol); hit rate 0.2% among 330,000; P13612; VLA-4 expressing cells, ligand binding flow cytometry; in the data active = inhibition above about 50%
Target sequence (P13612 whole entry, looked up): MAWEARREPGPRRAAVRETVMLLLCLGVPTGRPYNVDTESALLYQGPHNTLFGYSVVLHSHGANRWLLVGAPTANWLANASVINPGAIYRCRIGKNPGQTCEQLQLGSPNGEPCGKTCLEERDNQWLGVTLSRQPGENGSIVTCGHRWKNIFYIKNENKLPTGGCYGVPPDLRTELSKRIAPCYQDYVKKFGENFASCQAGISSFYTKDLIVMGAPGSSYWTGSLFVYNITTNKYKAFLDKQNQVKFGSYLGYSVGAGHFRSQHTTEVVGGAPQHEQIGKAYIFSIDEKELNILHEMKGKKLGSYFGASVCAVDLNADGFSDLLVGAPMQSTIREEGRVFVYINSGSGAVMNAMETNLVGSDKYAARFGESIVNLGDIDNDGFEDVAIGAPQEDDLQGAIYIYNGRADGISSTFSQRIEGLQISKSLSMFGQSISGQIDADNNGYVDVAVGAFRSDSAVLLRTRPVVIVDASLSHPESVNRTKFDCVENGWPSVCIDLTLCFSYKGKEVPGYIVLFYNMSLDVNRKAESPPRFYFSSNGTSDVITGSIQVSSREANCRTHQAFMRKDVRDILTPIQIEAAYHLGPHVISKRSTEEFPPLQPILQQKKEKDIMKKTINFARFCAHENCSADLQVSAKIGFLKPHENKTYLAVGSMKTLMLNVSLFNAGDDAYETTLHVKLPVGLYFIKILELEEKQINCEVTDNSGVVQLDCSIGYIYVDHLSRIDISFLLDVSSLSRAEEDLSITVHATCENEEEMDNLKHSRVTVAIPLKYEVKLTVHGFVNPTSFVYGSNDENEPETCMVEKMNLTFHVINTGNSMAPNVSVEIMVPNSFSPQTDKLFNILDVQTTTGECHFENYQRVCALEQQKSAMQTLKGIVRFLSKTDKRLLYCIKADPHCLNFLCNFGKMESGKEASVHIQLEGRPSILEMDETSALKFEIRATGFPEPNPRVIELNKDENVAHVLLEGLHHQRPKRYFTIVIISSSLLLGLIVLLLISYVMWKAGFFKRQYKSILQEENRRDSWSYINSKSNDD
CIT2-GFP yeast: yeast TOR pathway CIT2-GFP modulation. S. cerevisiae CIT2-GFP strain, flow cytometry, 3 h; 100 means same as DMSO wells. GFP response vs DMSO, % at 10 µM. hit rate 0.065% among 320,000. AID 2029;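 active = GFP response relative to DMSO above a set limit, near the screen mean plus 3 SD, cut at about 150% in these data; inconclusive = Fewer than 70 cells measured for a yeast strain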;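 note: ratio of well median GFP fluorescence to mean of DMSO wells on the plate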
AGP1 TOR yeast: modulators of TOR pathway AGP1-GFP in S. cerevisiae; S. cerevisiae AGP1-GFP multiplex flow cytometry, 3 h; GFP as percent of DMSO wells; GFP response vs DMSO, % at 10 µM; hit rate 0.02% among 320,000; AID 2066;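 active = GFP response relative to DMSO above a set limit, near screen average plus 3 SD, cut at about 150% in these data; inconclusive = fewer than 70 cells counted for the yeast strain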;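 note: median GFP channel fluorescence of the gated AGP1 strain per well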
RPL19A TOR yeast: alters RPL19A-GFP fluorescence in TOR pathway yeast screen | S. cerevisiae RPL19A-GFP strain, flow cytometry, 3 h; stronger effect = lower value | percent response vs DMSO, % at 10 µM | hit rate 0.3% among 330,000;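 active = percent response vs DMSO below 50%; inconclusive = fewer than 70 events counted for the yeast strain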;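 note: median channel GFP fluorescence of the barcoded RPL19A-GFP strain; lower means less RPL19A-GFP as with rapamycin TOR inhibition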
Of the large screens only hits and unclear results are named; the others gave an inactive call; [ ] = remark or other dose.

C[C@]12CC[C@H]3C(=CCc4cc(O)ccc43)[C@@H]1CCC2=O	LAP4-GFP MLPCN 157
CC1(C)Cc2c(cnn2-c2ccc(F)cc2)C(NC(=O)CCCN2CCCCC2=O)C1 (stereo not drawn)	none
CCOC(=O)c1cnc(-c2ccccc2)nc1Oc1cccc(Cl)c1	MEP2-GFP yeast 196[may fluoresce violet], CIT2-GFP yeast inconclusive
CSc1ccccc1OCc1cc(C(=O)NCCN2CCCc3ccccc32)no1	none
Cc1nc2ccccc2n1/N=C/c1ccc([N+](=O)[O-])o1	LAP4-GFP MLPCN 377[may fluoresce violet], CIT2-GFP yeast inconclusive
C[C@H](NC(=O)c1ccc(C(C)(C)C)cc1)C(=O)N1CCOCC1	none
O=C(NCc1ccco1)c1cc2ccc(O)cc2oc1=O	MEP2-GFP yeast 230[may fluoresce violet], CIT2-GFP yeast inconclusive, AGP1 TOR yeast inconclusive
Cc1cc(NC(=O)C(C)Oc2ccc(Cl)cc2Cl)n(-c2ccccc2)n1 (stereo not drawn)	CIT2-GFP yeast inconclusive, AGP1 TOR yeast inconclusive, RPL19A TOR yeast 38[may fluoresce violet]
Cc1ccc(S(=O)(=O)NCC(=O)N(CC(=O)NCc2ccco2)Cc2ccc(F)cc2)cc1	MEP2-GFP yeast 279[may fluoresce violet], CIT2-GFP yeast inconclusive
O=C1c2ccc([N+](=O)[O-])cc2C(=O)N1c1ccc(Cl)cn1	none
O=C(N/N=C/c1cc(Br)cc([N+](=O)[O-])c1O)c1ccc(NC(=O)c2ccc(F)cc2)cc1	none
O=C(CSc1ccccc1)OCC(=O)N1CCN(C(=O)c2ccco2)CC1	none
CCCCOc1ccc(CN(CCO)CCO)cc1[N+](=O)[O-]	none
Cc1ccc(N=c2oc3cc(O)ccc3cc2C(N)=O)cc1	MEP2-GFP yeast 613.6[may fluoresce violet], CIT2-GFP yeast inconclusive, RPL19A TOR yeast 48.6[may fluoresce violet]
COc1ccc(/C=N/NC(=O)c2cc3cc(OC)c(OC)cc3[nH]2)cc1	none
CCN(CC)Cc1c(O)ccc2c(C)c(CC(=O)OC)c(=O)oc12	MEP2-GFP yeast 205
O=C(OCC(=O)N1CCc2ccccc21)c1ccc([N+](=O)[O-])o1	none
CCCN(CC(=O)Nc1ccccc1C)C(=O)C1CCN(S(=O)(=O)c2cccc(C(F)(F)F)c2)CC1	none
O=C(CN1CCS(=O)(=O)CC1)N/N=C/c1cccc(C(F)(F)F)c1	CIT2-GFP yeast 150
Cc1ccc(S(=O)(=O)CC#CCOC(=O)c2ccc([N+](=O)[O-])cc2)cc1	LAP4-GFP MLPCN 156
CC(C)c1ccc(N2C(=O)CC(Sc3ncccn3)C2=O)cc1 (stereo not drawn)	CIT2-GFP yeast inconclusive
C=CCCC(=O)N1CCC(n2nccc2NC(=O)c2ccc(OC)cc2)CC1	CIT2-GFP yeast inconclusive, AGP1 TOR yeast inconclusive, RPL19A TOR yeast 31[may fluoresce violet]
CCOc1ccc(NC(=O)COC(=O)CN2CCCCCC2=O)cc1	none
CCOc1ccc(-c2ccc(SCc3ccccn3)nn2)cc1	VLA-4 inh 61
O=C(Cn1[nH]c(=O)c2ccccc2c1=O)N1CC=C(c2ccccc2)CC1	MEP2-GFP yeast 441[may fluoresce violet], CIT2-GFP yeast inconclusive, AGP1 TOR yeast inconclusive
COc1ccc(/C=C/C(=O)OCC(=O)Nc2cccc(S(=O)(=O)NC3=NCCCCC3)c2)cc1	none
COc1ccc(-c2nnc(SCC(=O)N(Cc3ccccc3)C(C)(C)C)o2)cc1OC	MEP2-GFP yeast inconclusive, CIT2-GFP yeast inconclusive, AGP1 TOR yeast inconclusive, RPL19A TOR yeast 10.1[may fluoresce violet]
CCC(CC)c1nnc(NC(=O)c2cc([N+](=O)[O-])ccc2N2CCOCC2)s1	none
COC(=O)CCCC1=CC2=CC(=O)C(C)(OC(=O)c3cccs3)C(=O)C2=CN1CCCCO (stereo not drawn)	none
CCCc1cc(=O)oc2c3c(c(Cl)cc12)OCN(CCCO)C3	MEP2-GFP yeast 886[may fluoresce violet], CIT2-GFP yeast inconclusive, AGP1 TOR yeast inconclusive, RPL19A TOR yeast 20[may fluoresce violet]
COc1ccc(-c2[nH]ncc2-c2ccc(Cl)cc2)c(O)c1	LAP4-GFP MLPCN 152.6
COCCCNC(=O)CN(CCc1ccccc1)S(=O)(=O)c1ccc(OC)cc1	none (no result: CIT2-GFP yeast)
COc1cccc(CNC(=O)c2ccccc2NC(=O)C2=C(C)OCCS2)c1OC	none
O=C1/C(=C/c2ccncc2)SC(=S)N1C1CCCCC1	none
Cc1c(C(=O)N2CCCCCC2)nnn1-c1nonc1N	MEP2-GFP yeast 182.1[may fluoresce violet], CIT2-GFP yeast inconclusive (no result: AGP1 TOR yeast)
O=C1CC(N2CCN(S(=O)(=O)c3ccc([N+](=O)[O-])cc3)CC2)C(=O)N1c1ccccc1F (stereo not drawn)	none
CN(C)C(CNC(=O)c1c(F)cccc1Cl)c1ccco1 (stereo not drawn)	none
CC1CCN(C(=O)Cn2c(=O)oc3ccccc32)CC1	none
CC1=CC(=O)c2ccccc2C1=O	none
COc1cccc(NC(=O)Nc2ccc3c(c2)nnn3C)c1	MEP2-GFP yeast 184
Cc1cccnc1NC(=O)C(c1ccccc1)c1ccccc1	none
Cc1cccc(Nc2nnc(SCC(=O)c3ccc(O)cc3O)s2)c1	MEP2-GFP yeast 332[may fluoresce violet], CIT2-GFP yeast inconclusive, RPL19A TOR yeast 37[may fluoresce violet]
CCOc1ccccc1C(=O)N(C)Cc1cc2cc(OC)ccc2[nH]c1=O	MEP2-GFP yeast 183.7[may fluoresce violet], CIT2-GFP yeast inconclusive, AGP1 TOR yeast inconclusive
O=C(N/N=C/c1ccccn1)c1sc2ccccc2c1Cl	LAP4-GFP MLPCN 229
COc1ccc(OCCn2c(=N)n(CCO)c3ccccc32)cc1	none
CC(=O)c1c(C)[nH]c(C(=O)NCc2ccccc2F)c1C	MEP2-GFP yeast inconclusive, CIT2-GFP yeast inconclusive, AGP1 TOR yeast inconclusive, RPL19A TOR yeast 27.6[may fluoresce violet]
Cc1ccc(-c2nnc(NC(=O)c3ccc([N+](=O)[O-])o3)o2)c(C)c1	LAP4-GFP MLPCN 150
Cc1cc(=O)oc2cc(NC(=O)CCOc3ccccc3)ccc12	MEP2-GFP yeast 255[may fluoresce violet], CIT2-GFP yeast inconclusive, AGP1 TOR yeast inconclusive, RPL19A TOR yeast 38[may fluoresce violet]
O=C1c2cccc3c([N+](=O)[O-])ccc(c23)C(=O)N1c1ccc(Cl)cn1	LAP4-GFP MLPCN 249[may fluoresce violet], MEP2-GFP yeast 349[may fluoresce violet], CIT2-GFP yeast inconclusive
Cc1c(Cl)cccc1-n1c(SCC(=O)N2CCC(C(=O)O)CC2)nc2ccccc2c1=O	none
CC(C(=O)NCCc1ccc(F)cc1)N1CCN(Cc2ccccc2)CC1 (stereo not drawn)	MEP2-GFP yeast 213.1
Nn1c(SCC(=O)NCC2CCCO2)nnc1-c1ccc(OC(F)F)cc1 (stereo not drawn)	none
Cc1cccc(N2CCN(c3cccc(C)c3)C2c2cccnc2)c1	MEP2-GFP yeast 198[may fluoresce violet], CIT2-GFP yeast inconclusive
